For 19 compounds, Potency results are on record in PubChem BioAssay (NCATS).

Common to all, as to test: qHTS profiling for inhibitors of Plasmodium falciparum proliferation (AID 504749); further: nearly all actives have a fitted effect of over 60% in size
Common to all, as to details: P. falciparum in erythrocytes, SYBR Green DNA, 72 h; series mostly up to 28.7 µM

Experiment [1] concerns DFO2036. Put shortly: (§1)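 Each compound contacts P. falciparum-infected red blood cells for 72 h at 37 C; lysis buffer (Tris, EDTA, saponin, Triton X, SYBR Green I) is added and fluorescence measured next morning; values normalized to controls.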
The subject of experiment [2] is DIV14. Put shortly: as §1
The test system of experiment [3] is DIV17. Summed up: as §1
In experiment [4] the test system is DIV30. Summed up: as §1
Experiment [5] has as its system Dd2. Summed up:
as §1

Experiment [6] has as its system ECU. Put shortly: as §1
Experiment [7] deals with FAB9. Summed up:
as §1

Experiment [8] concerns GB4. Summed up: as §1
Experiment [9] concerns HB3. Put shortly: as §1
The subject of experiment [10] is ICS. Put shortly: as §1
Experiment [11] deals with JCK. Put shortly:
as §1

Experiment [12] concerns N140. Summed up:
as §1

Experiment [13] relates to P93_24. Summed up:
as §1

Experiment [14] concerns PAD. Summed up:
as §1

The subject of experiment [15] is PC15. Summed up:
as §1

Experiment [16] has as its system PC26. Summed up:
as §1

In experiment [17] the test system is PC49. Put shortly: as §1
Experiment [18] relates to SC27B. Summed up:
as §1

The subject of experiment [19] is TAB109. Put shortly: as §1
For experiment [20], the system named is P94_40. Summed up:
as §1

Structures are written as SMILES. Results filed as inconclusive are left out. Calls of active or inactive are those of the source. The call rests on the fitted dose curve; in most records, active means well fitted inhibition curve with a large enough effect; inconclusive means small, poorly fitted or top-dose-only effect; inactive means flat fitted curve, though single readings scatter.
Potency means the concentration at half of the fitted maximal effect.

Regarding `Cc1ccc(S(=O)(=O)NC(=O)NN2CCCCCC2)cc1`, the Potency result in experiment [1], in [2], in experiment [3], in experiment [4], in experiment [5] and in experiment [6] was “inactive” each time. Besides, the Potency result in experiment [7], in experiment [8], in experiment [9], in experiment [10], in experiment [11] and in [12] was “inactive” each time. The Potency entry in [13], in [14], in [15], in experiment [16], in [17] and in [18] was “inactive” in each case. For the same compound, in experiment [19], the Potency result was “inactive”.

Regarding `OCCN1CCN(CC/C=C2/c3ccccc3Sc3ccc(C(F)(F)F)cc32)CC1`, the Potency in experiment [3] was 6.75 µM (active); in [4], 8.49 µM (active); in experiment [5] it was 7.94 µM (active); in experiment [6] it was 12.6 µM (active); in experiment [8], 6.75 µM (active); in experiment [9], 6.31 µM (active). Further, the Potency in experiment [10] is 6.31 µM (active); in experiment [12], 11.2 µM (active); in experiment [13] it was 10 µM (active); in experiment [20], 10 µM (active); in [14], 10 µM (active); in experiment [15], 12.6 µM (active). For the same compound, the Potency in experiment [16] was 6.75 µM (active); in [18], 10 µM (active); in experiment [19], 8.91 µM (active).

Turning to `CN(C)CCCN1c2ccccc2Sc2ccccc21`, the Potency in experiment [2] was 1.81 µM (active); in experiment [3], 2.87 µM (active); in experiment [5] it was 3.16 µM (active); in experiment [15] it was 2 µM (active). Further, the Potency result in [6], in experiment [7] and in experiment [9] was “inactive” in each case.

With `CCc1cccc(N(C)C(N)=Nc2cccc3ccccc23)c1`, the Potency is 1.51 µM (active) in experiment [2]; 1.35 µM (active) in [3]; 7.57 µM (active) in experiment [4]; 3.16 µM (active) in [5]; 7.94 µM (active) in experiment [6]; 5.36 µM (active) in experiment [8]. In addition, the Potency in experiment [10] is 2.82 µM (active); in [14], 4.47 µM (active); in experiment [15], 5.01 µM (active); in experiment [16], 4.26 µM (active). Moreover, the Potency entry in experiment [7] and in experiment [9] was “inactive” throughout.

`c1cc(CN2CCCCC2)cc(OCCCNc2nc3ccccc3s2)c1`: the Potency was 6.31 µM (active) in experiment [5], 10 µM (active) in [20] and 2.24 µM (active) in [19]. Further, the Potency entry in [7] and in [11] was “inactive” in each case.

Regarding `CN(C(=O)CCCOc1ccc2[nH]c(=O)ccc2c1)C1CCCCC1`, the Potency result in experiment [1], in experiment [6], in experiment [7], in [8], in [9] and in experiment [12] was “inactive” in each case. In addition, the Potency result in [15], in [18] and in [19] was “inactive” each time.

Consider `O=C1CC2(CCCC2)CC(=O)N1CCCCN1CCN(c2ncccn2)CC1`, for which the Potency result in [1], in [4], in experiment [5], in experiment [7], in experiment [9] and in experiment [10] was “inactive” throughout. Moreover, the Potency result in experiment [11], in experiment [12], in experiment [13], in [20], in [14] and in [15] was “inactive” in each case. Besides, the Potency result in [17], in [18] and in [19] was “inactive” in each case.

On to `Cc1nc2sccn2c(=O)c1CCN1CCC(=C(c2ccc(F)cc2)c2ccc(F)cc2)CC1`, for which the Potency is 16.9 µM (active) in experiment [3], 8.91 µM (active) in experiment [10] and 11.2 µM (active) in experiment [20]. Besides, the Potency entry in experiment [7] was “inactive”.

With `COCCOC(=O)C1=C(C)NC(C)=C(C(=O)OC(C)C)C1c1cccc([N+](=O)[O-])c1` (configuration not stated), the Potency in experiment [2] was 13.5 µM (active); in [3] it was 13.5 µM (active); in [4], 12 µM (active); in experiment [10], 7.08 µM (active); in experiment [12] it was 12.6 µM (active); in experiment [16] it was 12 µM (active). Moreover, the Potency entry in experiment [7] and in experiment [17] was “inactive” each time.

`COC(=O)[C@H]1[C@H]2C[C@@H]3c4[nH]c5cc(OC)ccc5c4CCN3C[C@H]2C[C@@H](OC(=O)c2cc(OC)c(OC)c(OC)c2)[C@@H]1OC`: the Potency in [2] was 1.69 µM (active); in experiment [3], 1.51 µM (active); in experiment [4], 1.07 µM (active); in experiment [5], 12.6 µM (active); in [6], 5.01 µM (active); in experiment [8], 13.5 µM (active). For the same compound, the Potency in [9] was 11.2 µM (active); in experiment [10], 3.55 µM (active); in experiment [12] it was 3.98 µM (active); in [13], 10 µM (active); in [20] it was 7.94 µM (active); in [14], 2 µM (active). For the same compound, the Potency is 11.2 µM (active) in [15]; 2.13 µM (active) in experiment [16]; 7.94 µM (active) in experiment [17]; 7.08 µM (active) in experiment [18]; 8.91 µM (active) in [19].

In the case of `CC(C)[N+](C)(CCOC(=O)C1c2ccccc2Oc2ccccc21)C(C)C`, the Potency entry in experiment [4], in experiment [11], in experiment [15], in [16] and in experiment [17] was “inactive” in each case.

In the case of `NC(=Nc1ccccc1)Nc1ccccc1`, the Potency entry in [1], in experiment [3], in [4], in experiment [6], in [7] and in experiment [9] was “inactive” each time. For the same compound, the Potency entry in [10], in [11], in experiment [12], in experiment [13], in [20] and in experiment [14] was “inactive” in each case. In addition, the Potency result in experiment [15], in experiment [17], in [18] and in experiment [19] was “inactive” in each case.

In the case of `NC(N)=N/N=C/c1c(Cl)cccc1Cl`, the Potency is 12 µM (active) in [8] and 8.91 µM (active) in experiment [10]. Further, the Potency entry in experiment [11], in [17] and in experiment [18] was “inactive” in each case.

With `CN(C)CCOC(=O)COc1ccc(Cl)cc1`, the Potency result in [1], in [4], in experiment [5], in [6], in experiment [7] and in experiment [8] was “inactive” each time. Also, the Potency result in experiment [9], in experiment [10], in experiment [11], in experiment [12], in experiment [13] and in [20] was “inactive” throughout. The Potency entry in experiment [14], in experiment [18] and in [19] was “inactive” each time.

Take `CCOC(=O)c1cnc2c(cnn2CC)c1NN=C(C)C`: the Potency result in [1], in [4], in experiment [5], in [6], in [7] and in experiment [8] was “inactive” throughout. Moreover, the Potency entry in experiment [9], in experiment [11], in experiment [12], in experiment [13], in [14] and in experiment [15] was “inactive” each time. Moreover, the Potency entry in [16], in experiment [17], in experiment [18] and in experiment [19] was “inactive” each time.

As to `CC1=C(C)C(=O)C(CCCCC#CCCCC#CCO)=C(C)C1=O`, the Potency in [2] is 5.36 µM (active); in experiment [3] it was 6.01 µM (active); in [4], 7.57 µM (active); in experiment [6], 2.82 µM (active); in experiment [8], 7.57 µM (active); in experiment [10], 2.24 µM (active). For the same compound, the Potency in experiment [12] was 7.94 µM (active); in [13], 5.01 µM (active); in experiment [20], 8.91 µM (active); in [14], 4.47 µM (active); in [15], 8.91 µM (active); in experiment [16] it was 7.57 µM (active). The Potency in [18] was 7.08 µM (active). The Potency entry in experiment [7] and in experiment [17] was “inactive” throughout.

In the case of `CCCC(C(=O)OCCN(CC)CC)(c1ccccc1)c1ccccc1`, the Potency is 8.49 µM (active) in experiment [2]; 7.57 µM (active) in [3]; 13.5 µM (active) in experiment [4]; 14.1 µM (active) in [5]; 10 µM (active) in experiment [6]; 10.7 µM (active) in experiment [8]. The Potency in experiment [10] was 5.62 µM (active); in experiment [14] it was 11.2 µM (active); in experiment [15], 10 µM (active); in experiment [16], 12 µM (active); in [17], 7.08 µM (active); in experiment [19], 11.2 µM (active).

Regarding `CC(C)COCC(CN(Cc1ccccc1)c1ccccc1)N1CCCC1` (configuration not stated), the Potency result in [2], in [3], in [6], in [7], in [9] and in experiment [11] was “inactive” each time. In addition, the Potency result in experiment [13], in experiment [14], in experiment [17], in experiment [18] and in experiment [19] was “inactive” throughout.

For the compound `COc1ccc(CCN(C)CCCC(C#N)(c2cc(OC)c(OC)c(OC)c2)C(C)C)cc1OC` (configuration not stated), the Potency is 13.5 µM (active) in experiment [3], 5.62 µM (active) in [5] and 7.94 µM (active) in experiment [10]. Besides, the Potency entry in experiment [7], in [15] and in experiment [17] was “inactive” each time.
